In PubChem BioAssay AID1159580 (chemical genetic matrix, 2015):
The whole screen tested about 5,500 compounds, of which about 2,000 (36%) were called active. Not shown: some 18% with an inconclusive outcome. Cut-off read from the data, not from the text of the source: active = normalized growth mostly below about 0.91 (no sharp cut-off); inconclusive = no clear call, values can overlap the other calls; inactive = mostly above about 0.92. The list shows a part of the results.

Assay: chemical genetic growth profiling, strain panel (AID 1159580);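 note: tested at 20 µM; growth read once vehicle control cultures reached saturation at 30 °C; 1 = growth at the plate median or of vehicle wells; lower values mean less growth of the strain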
Conditions: growth OD

Measured: normalized growth

Fc1ccc(C(c2ccccc2)(c2ccccc2F)n2ccnc2)cc1 (stereo unspecified)
inactive: S. cerevisiae deletion strains, locus YOL012C, strain htz1 0.208
active: S. cerevisiae deletion strains, locus YAL013W, strain DEP1, active compounds read low 0.0872 | S. cerevisiae deletion strains, locus YBR021W, strain FUR4, active compounds read low 0.19 | S. cerevisiae deletion strains, locus YBR229C, strain ROT2, active compounds read low 0.0785 | S. cerevisiae deletion strains, locus YCL029C, strain bik1, active compounds read low 0.0815 | S. cerevisiae deletion strains, locus YDL035C, strain GPR1, active compounds read low 0.0631 | S. cerevisiae deletion strains, locus YDL074C, strain BRE1, active compounds read low 0.147 | S. cerevisiae deletion strains, locus YDL101C, strain DUN1, active compounds read low 0.0698 | S. cerevisiae deletion strains, locus YDL134C, strain PPH21, active compounds read low 0.0588 | S. cerevisiae deletion strains, locus YDL185W, strain tfp1, active compounds read low 0.0581 | S. cerevisiae deletion strains, locus YDL192W, strain arf1, active compounds read low 0.0867 | S. cerevisiae deletion strains, locus YDR101C, strain arx1, active compounds read low 0.0775 | S. cerevisiae deletion strains, locus YDR150W, strain NUM1, active compounds read low 0.0798 | S. cerevisiae deletion strains, locus YDR162C, strain NBP2, active compounds read low 0.0536 | S. cerevisiae deletion strains, locus YDR318W, strain mcm21, active compounds read low 0.082 | S. cerevisiae deletion strains, locus YDR388W, active compounds read low 0.0787 | S. cerevisiae deletion strains, locus YDR502C, strain sam2, active compounds read low 0.079 | S. cerevisiae deletion strains, locus YEL061C, strain CIN8, active compounds read low 0.063 | S. cerevisiae deletion strains, locus YER110C, active compounds read low 0.112 | S. cerevisiae deletion strains, locus YER155C, strain BEM2, active compounds read low 0.097 | S. cerevisiae deletion strains, locus YER167W, strain BCK2, active compounds read low 0.0563 | S. cerevisiae deletion strains, locus YGL078C, strain dbp3, active compounds read low 0.111 | S. cerevisiae deletion strains, locus YGL086W, strain mad1, active compounds read low 0.0673 | S. cerevisiae deletion strains, locus YGL248W, strain PDE1, active compounds read low 0.0531 | S. cerevisiae deletion strains, locus YGR078C, strain PAC10, active compounds read low 0.0703 | S. cerevisiae deletion strains, locus YGR135W, strain pre9, active compounds read low 0.0937 | S. cerevisiae deletion strains, locus YGR229C, strain SMI1, active compounds read low 0.0699 | S. cerevisiae deletion strains, locus YGR252W, strain gcn5, active compounds read low 0.179 | S. cerevisiae deletion strains, locus YHR030C, strain SLT2, active compounds read low 0.0565 | S. cerevisiae deletion strains, locus YHR079C, strain IRE1 (second series), active compounds read low 0.0811 | S. cerevisiae deletion strains, locus YHR094C, strain hxt1, active compounds read low 0.0819 | S. cerevisiae deletion strains, locus YHR129C, strain ARP1, active compounds read low 0.0647 | S. cerevisiae deletion strains, locus YHR200W, strain rpn10, active compounds read low 0.101 | S. cerevisiae deletion strains, locus YIL066C, strain RNR3, active compounds read low 0.054 | S. cerevisiae deletion strains, locus YIL073C, strain SPO22, active compounds read low 0.128 | S. cerevisiae deletion strains, locus YIL125W, strain kgd1, active compounds read low 0.14 | S. cerevisiae deletion strains, locus YIR030C, strain dcg1, active compounds read low 0.0795 | S. cerevisiae deletion strains, locus YJL095W, strain BCK1, active compounds read low 0.0549 | S. cerevisiae deletion strains, locus YJL134W, strain LCB3, active compounds read low 0.0651 | S. cerevisiae deletion strains, locus YJL168C, strain set2, active compounds read low 0.0832 | S. cerevisiae deletion strains, locus YJL187C, strain SWE1 (second series), active compounds read low 0.0603 | S. cerevisiae deletion strains, locus YJR043C, strain POL32, active compounds read low 0.0763 | S. cerevisiae deletion strains, locus YJR075W, strain HOC1, active compounds read low 0.0813 | S. cerevisiae deletion strains, locus YKL009W, strain mrt4, active compounds read low 0.4 | S. cerevisiae deletion strains, locus YKL068W, active compounds read low 0.178 | S. cerevisiae deletion strains, locus YKL085W, strain MDH1 (second series), active compounds read low 0.126 | S. cerevisiae deletion strains, locus YKL085W, strain MDH1, active compounds read low 0.126 | S. cerevisiae deletion strains, locus YKL190W, strain CNB1, active compounds read low 0.0509 | S. cerevisiae deletion strains, locus YKR001C, strain vps1, active compounds read low 0.0897 | S. cerevisiae deletion strains, locus YLR039C, strain RIC1, active compounds read low 0.191 | S. cerevisiae deletion strains, locus YLR058C, strain SHM2, active compounds read low 0.0587 | S. cerevisiae deletion strains, locus YLR102C, strain apc9, active compounds read low 0.0876 | S. cerevisiae deletion strains, locus YLR262C, strain YPT6, active compounds read low 0.23 | S. cerevisiae deletion strains, locus YLR268W, strain sec22, active compounds read low 0.0794 | S. cerevisiae deletion strains, locus YLR330W, strain CHS5, active compounds read low 0.0657 | S. cerevisiae deletion strains, locus YLR342W, strain FKS1 (second series), active compounds read low 0.0856 | S. cerevisiae deletion strains, locus YLR371W, strain rom2, active compounds read low 0.0813 | S. cerevisiae deletion strains, locus YLR418C, strain cdc73, active compounds read low 0.127 | S. cerevisiae deletion strains, locus YML016C, strain PPZ1, active compounds read low 0.0591 | S. cerevisiae deletion strains, locus YML032C, strain rad52, active compounds read low 0.104 | S. cerevisiae deletion strains, locus YML124C, strain tub3, active compounds read low 0.0796 | S. cerevisiae deletion strains, locus YMR078C, strain ctf18, active compounds read low 0.101 | S. cerevisiae deletion strains, locus YMR223W, strain ubp8, active compounds read low 0.0885 | S. cerevisiae deletion strains, locus YMR263W, strain SAP30, active compounds read low 0.108 | S. cerevisiae deletion strains, locus YMR307W, strain GAS1, active compounds read low 0.129 | S. cerevisiae deletion strains, locus YNL067W, strain RPL9B, active compounds read low 0.0623 | S. cerevisiae deletion strains, locus YNL128W, strain TEP1, active compounds read low 0.0794 | S. cerevisiae deletion strains, locus YNL153C, strain GIM3, active compounds read low 0.0592 | S. cerevisiae deletion strains, locus YNL233W, strain BNI4, active compounds read low 0.0673 | S. cerevisiae deletion strains, locus YNL250W, strain rad50, active compounds read low 0.133 | S. cerevisiae deletion strains, locus YNL271C, strain bni1, active compounds read low 0.114 | S. cerevisiae deletion strains, locus YNL298W, strain CLA4, active compounds read low 0.0847 | S. cerevisiae deletion strains, locus YNL307C, strain MCK1, active compounds read low 0.0726 | S. cerevisiae deletion strains, locus YNL322C, strain KRE1, active compounds read low 0.0639 | S. cerevisiae deletion strains, locus YNR052C, strain pop2, active compounds read low 0.0915 | S. cerevisiae deletion strains, locus YOL006C, strain TOP1, active compounds read low 0.104 | S. cerevisiae deletion strains, locus YOL147C, strain pex11, active compounds read low 0.0687 | S. cerevisiae deletion strains, locus YOR061W, strain CKA2, active compounds read low 0.077 | S. cerevisiae deletion strains, locus YOR069W, strain VPS5, active compounds read low 0.0662 | S. cerevisiae deletion strains, locus YOR136W, strain idh2, active compounds read low 0.0938 | S. cerevisiae deletion strains, locus YOR144C, strain elg1, active compounds read low 0.076 | S. cerevisiae deletion strains, locus YOR184W, strain ser1, active compounds read low 0.094 | S. cerevisiae deletion strains, locus YOR316C, strain cot1, active compounds read low 0.0765 | S. cerevisiae deletion strains, locus YPL055C, strain LGE1, active compounds read low 0.0913 | S. cerevisiae deletion strains, locus YPL241C, strain CIN2, active compounds read low 0.0643 | S. cerevisiae deletion strains, locus YPR119W, strain clb2, active compounds read low 0.0897 | S. cerevisiae deletion strains, locus YPR141C, strain kar3, active compounds read low 0.24 | S. cerevisiae deletion strains, locus YPR163C, strain tif3, active compounds read low 0.0819 | S. cerevisiae deletion strains, locus YPR167C, strain met16, active compounds read low 0.0807 | S. cerevisiae deletion strains, strain wtn01, active compounds read low 0.1 | S. cerevisiae strains, strain wild type, active compounds read low 0.0558
